PubChem BioAssay AID449762 (Southern Research Specialized Biocontainment Screening …, 2010)
Hit rate of the full screen: of about 330,000 compounds, about 1,900 (0.58%) were called active. Inconclusive results (about 4%) are left out. The list is a sample of the results. Results with a measured potency or affinity are listed apart. Values without a mark were called inactive. Cut-off read from the data, not from the text of the source: inconclusive = inhibition above about 70% without an active follow-up result; inactive = below that.

Assay: M. tuberculosis growth inhibition, HTS (AID 449762);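 note: bacterial growth assessed after seven days of incubation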
Conditions: M. tuberculosis H37Rv growth inhibition, 7H9 media; at 25 µM; stronger effect = higher value

Structure (SMILES) | inhibition [%]
N#CCNc1ccc([N+](=O)[O-])cc1C#N | 2.63
COc1cc2c(cc1OC)C(C)N(C(=O)c1cc3c(s1)-c1c(C)cccc1OC3)CC2 (stereo not drawn) | 60.6
Cc1ccc(C(=O)N/C(=C\c2cccc([N+](=O)[O-])c2)C(=O)OCN2C(=O)c3ccccc3C2=O)cc1 | 9.25
Cc1ccc(C(=O)N/C(=C/c2ccco2)C(=O)O)cc1 | 0.79
NN/C(=C\[N+](=O)[O-])Nc1ccccc1 | 69.9
CS/C(=C\[N+](=O)[O-])Nc1ccc(Cl)cc1 | 55.3
CC(Sc1nnc(-c2cccs2)n1-c1ccccc1)C(=O)NCc1ccc2c(c1)OCO2 (stereo not drawn) | -16.1
CCCCOc1ccc(C(=O)Nc2ccc(N3CCN(C(=O)C(C)C)CC3)cc2)cc1 | 11.1
Cc1cc(OC2CCCCC2)nc(-c2ccccc2O)n1 | -9.08
Cc1cc(Nc2ccccc2Cl)nc(-c2ccccc2O)n1 | 57.3
O=C(Cn1ncc(Cl)c(Cl)c1=O)N1CCOCC1 | 2.21
O=C(Cn1nc(Cl)nc1Cl)c1ccc2c(c1)OCCO2 | 60.7
CCOC(=O)c1sc(=NC(=O)c2ccc(C)c(C)c2)n(C)c1C | 31.6
O=C(N/N=C/c1c[nH]c2ccccc12)c1sc2ccccc2c1Cl | 1.35
O=C(N/N=C/c1cccnc1)c1sc2ccccc2c1Cl | 66
CC(=O)NCCc1nc2cc(NC(=O)c3ccccc3Cl)ccc2n1C | -3.12
Cc1cc(C(C)(C)C)oc1C(=O)OCC(=O)NC1CCCCC1 | 7.47
CS(=O)(=O)N1c2ccccc2[C@]2([C@@]34C[C@H]5C(=O)N[C@@H](Cc6ccccc6)C(=O)N5[C@@H]3N(S(C)(=O)=O)c3ccccc34)C[C@H]3C(=O)N[C@@H](Cc4ccccc4)C(=O)N3[C@H]12 | -2.63
CN1C(=O)[C@@H]2C[C@@]3([C@@]45C[C@H]6C(=O)N(C)[C@@H](Cc7ccccc7)C(=O)N6[C@@H]4Nc4ccccc45)c4ccccc4N[C@H]3N2C(=O)[C@@H]1Cc1ccccc1 | 11.8
CCCCC1S/C(=N/N=C/c2ccco2)NC1=O (stereo not drawn) | 4.46

Structure (SMILES) | inhibition [%]
Cc1ccc(Cn2ccsc2=NC(=O)COC(=O)C(C)C)cc1 | -7.15
CCC(=O)OCC(=O)N=c1sccn1Cc1ccc(C)cc1 | 6.77
COc1ccccc1CN1CC(C(=O)N(C)CCc2nc3ccc(F)cc3[nH]2)CCC1=O (stereo not drawn) | 8.31
CN(Cc1nc2ccccc2[nH]1)C(=O)C1CCC(=O)N(CCc2cccc(F)c2)C1 (stereo not drawn) | -0.88
Cc1cccc(NC(=S)NCC(C)CSc2ccc(Cl)cc2)c1 (stereo not drawn) | 10.5
COc1cccc(C2NC(=O)NC(C)=C2C(=O)OCC2CCCCC2)c1 (stereo not drawn) | -17.1
O=C(CSc1cccc(C(F)(F)F)c1)Nc1ccc(Cl)cc1Cl | -3.06
COC(=O)[C@@H](NC(=O)N1CCN(c2cccc(C(F)(F)F)c2)CC1)C(C)C | 5.31
COC(=O)[C@H](CC(C)C)NC(=O)N1CCN(c2cccc(C(F)(F)F)c2)CC1 | 1.6
Clc1ccccc1-c1nnc2n1CCCCC2 | -3.29
Oc1ccccc1-c1nnc2n1CCCCC2 | -9.99
CCOc1cc(N2CCOCC2)c(OCC)cc1NC(=O)CN1C(=O)NC(C)(C2CC2)C1=O (stereo not drawn) | 8.07
Cc1ccc(C)c(Nc2ccc(C(=O)NCCc3ccccc3)cn2)c1 | 4.16
O=C(CCN=C1NS(=O)(=O)c2ccccc21)Nc1ccc(F)cc1Cl | 7.31
c1ccc2c(c1)CCN(c1nc3cc4c(cc3s1)OCO4)C2 | 38.1
c1ccc(N2CCN(c3nc4cc5c(cc4s3)OCCO5)CC2)cc1 | 5.85
COc1ccc(S(=O)(=O)N2CCN(CC(=O)N3CCc4ccccc4C3)CC2)cc1OC | -1.57
CCCC(=O)NNC(=O)CC(=O)Nc1ccccc1C(=O)O | 2.33
O=C(NC(=S)Nc1cccc2ncccc12)c1ccccc1 | 0.24
O=C(NC(=S)Nc1cccc2cnccc12)c1ccccc1 | 5.56

Structure (SMILES) | inhibition [%]
CNC(=O)Cc1nc2ccccc2n1CC(=O)Nc1cc(C)cc(C)c1 | -9.59
COc1ccc(CN2[C@@H](CC(C)=O)c3cc(C(F)(F)F)ccc3S2(=O)=O)cc1 | -4.65
Cc1nnnn1-c1ccc(CC(=O)O)cc1 | -0.97
CC(C)(C)OC(=O)NCCCCCc1nnc(SCc2ccccc2)o1 | 68.1
Cc1ccc(CSc2nnc(CCNC(=O)OC(C)(C)C)o2)cc1 | 6.64
CCCCn1c(O)c(C(=O)/C=C/c2ccc3c(c2)OCO3)c(=O)[nH]c1=O | 1
O=C(/C=C/c1c[nH]c2ccccc12)c1c(O)n(CCc2ccccc2)c(=O)[nH]c1=O | 35.3
COCCNC(=O)c1ccc(NC(=O)C2(c3ccccc3)CCCC2)cc1 | 40.9
CCn1c(CSCc2ccc(C)cc2)n[nH]c1=S | 3.1
CC1(C)CCC[C@]2(C)[C@H]3Cc4cc(O)ccc4O[C@]3(C)CC[C@@H]12 | 6.49
Cc1cc(/C=N/n2cnnc2)c(C)n1-c1ccc(OCc2ccc(F)cc2)cc1 | -2.12
Cc1cc(/C=N/n2cnnc2)c(C)n1-c1ccc(Cl)cc1 | -4.08
O=C(CCCC(=O)OCC(=O)c1ccc(Cl)cc1)NC1CCCCC1 | 30.8
COc1ccc(C2(C#N)CCC(=O)N2c2ccccc2)cc1 (stereo not drawn) | 5.44
COC(=O)CCc1sc(Nc2ccccc2)nc1-c1ccc(OC)cc1 | 52.4
COc1ccc(Nc2nc(-c3ccc(OC)cc3)c(CCC(=O)O)s2)cc1 | 26.3
O=C(CCCN1C(=O)c2ccccc2C1=O)N1CCN(c2ccccn2)CC1 | -8.5
Cn1c(=O)c2c(nc(NCC3CCCO3)n2C)n(C)c1=O (stereo not drawn) | -5.47
